TDP1 cell noCPT – qHTS for Inhibitors of human tyrosyl-DNA phosphodiesterase 1 (TDP1): qHTS in cells in absence of CPT | DT40 Tdp1-/- hTDP1 cells, no CPT, ATP luminescence, 48 h | Potency, µM (series often up to 46.2 µM), for the others: at the top dose activity change, negative = growth inhibition, actives largely listed as inhibitors | 420,000 tested, 15% active; note: potency is the fitted concentration of half-maximal effect; nearly all actives have a fitted effect of over 55% in size
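Luminescent ATP content (CellTiter-Glo) served as the growth readout. Knockout chicken DT40 cells expressing human TDP1 were exposed to compounds without camptothecin for a minimum 48 hr at 37 °C.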
HT1080 IDH1KD tx – qHTS for induction of synthetic lethality in tumor cells producing 2HG: qHTS for the HT-1080-IDH1KD cell line. AID 686971, 2013. HT-1080 IDH1 knockdown viability, ATP luminescence, 48 h. 360,000 tested, 2% active. Potency, µM (top dose mostly 46.1 µM), for inactives: at the highest dose activity, negative = toxicity, hits mostly cytotoxic;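 note: potency is the fitted concentration of half-maximal effect; 0% = DMSO wells and -100% = cell-free medium wells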
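In this qHTS, HT-1080 cells depleted of IDH1 are exposed for 48 h at 37 °C to compound titrations. Toxicity is scored from CellTiter-Glo luminescence, with DMSO as full viability and medium alone as none.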
HT1080NT lethal – qHTS for induction of synthetic lethality in tumor cells producing 2HG: qHTS for the HT-1080-NT fibrosarcoma cell line; HT-1080-NT fibrosarcoma viability, CellTiter-Glo ATP luminescence, 48 h; Potency, µM (top dose mostly 46.1 µM), for inactives: at the highest dose activity, negative = less viability, hits mostly cytotoxic; 360,000 tested, 1.6% active;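 note: NT is the 2HG producing partner of a matched IDH1 knockdown line; potency is the fitted concentration of half-maximal effect; 0% = DMSO-treated cells and -100% = media-only wells without cells; nearly all actives have a fitted effect of over 55% in size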
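Fibrosarcoma NT cells, 750 per well in 5% FBS RPMI, were exposed to compound for 48 hours. Viability: CellTiter-Glo luminescence.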
IL1B secr inh – qHTS for Inhibitors of Inflammasome Signaling: IL-1-beta AlphaLISA Primary Screen | THP-1 LPS/ATP IL-1B secretion, AlphaLISA, 16 h; stronger effect = lower value | activity change, % at 57.5 µM | 360,000 tested, 4.7% active; in the data active = activity change below about -50%; inconclusive = mostly about -30% to -49%
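THP-1 cells pretreated 1 hr with compounds (up to 57.5 uM final), then stimulated with LPS (250 ng/mL final) plus ATP (1.25 mM final); secreted IL-1B measured by AlphaLISA after 16 hr, decreased signal indicating inhibition.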
TDP1 cell CPT – qHTS for Inhibitors of human tyrosyl-DNA phosphodiesterase 1 (TDP1): qHTS in cells in presence of CPT | chicken DT40 Tdp1-/-;hTDP1 cells + 20 nM CPT, ATP luminescence, 48 h | Potency, µM (top dose mostly 46.2 µM), for inactives: at the top dose activity change, negative = growth inhibition, hits mostly inhibitors | 420,000 tested, 12% active; note: potency is the fitted concentration of half-maximal effect; nearly all actives have a fitted effect of over 55% in size
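Cell growth measured by CellTiter-Glo luminescence after a minimum 48 h, 37 C compound exposure with 20 nM CPT in Tdp1-knockout DT40 cells stably expressing hTDP1, seeded 400/well; qHTS titration format.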
Numbers without * were called inactive; ? = inconclusive; nt = no result shown; [ ] = another dose, or the depositor's remark. Shown are actives, neighbours in structure and some others; about 19% of the full set was active somewhere. Unless noted, calls come from the whole dose curve; as a rule, active = well fitted curve in the direction sought with a large enough effect; inconclusive = small, poorly fitted or top-dose-only effect, or another doubt; inactive = no such curve, though single readings can be large; an effect the other way counts as inactive or inconclusive. Unless noted, % is set by controls: 0 for no effect and ±100 for the full control effect.

SMILES	TDP1 cell noCPT	HT1080 IDH1KD tx	HT1080NT lethal	IL1B secr inh	TDP1 cell CPT
CC1(C)CC(NC(=O)C2CCN(S(=O)(=O)c3cccc(C(F)(F)F)c3)CC2)CC(C)(C)N1	0%	4%	-2%	0	-25%
O=C(Cc1ccccc1[N+](=O)[O-])NCCCc1ccccc1	?	-16%	-15%	1	16µM*
Cc1c(C(=O)OC2CCCCCC2)[nH]c2c1C(=O)CC(c1ccc(Cl)cc1)C2 (configuration not stated)	-20%	nt	nt	nt	1%
CCC1=NN(C(=O)c2ccc(Cl)cc2)C(O)(c2ccccc2)C1 (configuration not stated)	?	-8%	-12%	-8	23µM*
COCCCNC(=O)/C=C1\Sc2ccccc2N(Cc2ccccc2F)C1=O	?	-12%	-5%	-13	?
O=C(NCc1ccccc1)C1CCCN(c2cnccn2)C1 (configuration not stated)	-10%	0%	9%	5	6%
CCN(Cc1ccccc1)S(=O)(=O)c1cc(C(=O)Nc2cc(Cl)cc(Cl)c2)ccc1F	6.5µM*	nt	nt	nt	6.5µM*
CC(C(=O)Nc1ccccc1Sc1ccccc1)N(c1ccccc1)S(C)(=O)=O (configuration not stated)	?	-26%	-21%	0	?
CCC(=O)N1CCc2cc(CNS(=O)(=O)c3ccc(Cl)s3)ccc21	16µM*	nt	nt	nt	?
CCOC(=O)c1ccccc1NC(=O)NCc1cccn1Cc1ccc(F)cc1	23µM*	nt	nt	nt	23µM*
COc1ccc(N2CCN(C(=O)C(C)n3nc(C)c4sc5ccccc5c4c3=O)CC2)cc1 (configuration not stated)	16µM*	nt	nt	nt	?
CC(=O)Nc1cccc(OCCCNC(=O)c2ccc(C(C)(C)C)cc2)c1	?	15µM*	?	23	?
CN(C)c1ccc(N=NS(=O)(=O)O)cc1	24µM*	nt	nt	nt	22µM*
O=C(c1cccc(Cl)c1)N1CCN(C(=O)c2ccccc2F)CC1	-2%	16%	25%	-7	-28%
Brc1ccc(C2=Nc3cccc4cccc(c34)N2)o1	8.2µM*	1%	5%	0	6.5µM*
CC(Oc1cc2oc(=O)c3c(c2cc1Cl)CCC3)C(=O)NCCCN1CCOCC1 (configuration not stated)	-22%	8%	7%	20	-2%
Fc1ccc(C(c2nnc(-c3ccccc3)o2)N2CCN(c3ccccc3)CC2)c(Cl)c1 (configuration not stated)	21µM*	nt	nt	nt	?
Cn1cnnc1SCC(=O)NC1CCCCCC1	16%	10%	7%	17	-3%
COc1cc(NC(=O)Cc2ccc(OC)c(S(=O)(=O)N3CCOCC3)c2)c(OC)cc1Cl	?	-3%	-2%	19	?
c1ccc(CCCN2CCN(c3ccccn3)CC2)cc1	0%	-2%	-13%	-9	-9%
Cc1cc2nc(-c3ccc(SCC(=O)N4CCOCC4)nc3)[nH]c2cc1C	?	?	?	?	26µM*
CCCCN(C(=O)CC1OC(=O)c2ccccc21)c1c(N)n(CCCC)c(=O)[nH]c1=O (configuration not stated)	-7%	16%	10%	2	-10%
Cc1ccc(S(=O)(=O)NCc2ccccc2)cc1C(=O)NCCc1ccc(S(N)(=O)=O)cc1	25%	7%	-9%	8	-13%
CCCCc1ccc(NC(=O)CSc2nc(=O)n(CCN(CC)CC)c3c2CCC3)cc1	?	-2%	-2%	-80*	?
Cc1cccc(C)c1NC(=O)C(c1ccc(C#N)cc1)n1c(=O)c(-c2cc3ccccc3[nH]2)nc2ccccc21 (configuration not stated)	9.2µM*	?	?	98	12µM*
SMILES	TDP1 cell noCPT	HT1080 IDH1KD tx	HT1080NT lethal	IL1B secr inh	TDP1 cell CPT
CC(=O)c1nnn(-c2ccc([N+](=O)[O-])cc2C)c1C	-1%	-3%	16%	21	1%
CC12CC3(C)CC(C)(C1)CC(NC(=O)N1CCCC1)(C2)C3	13µM*	0%	0%	-13	?
COc1ccc(OCC2c3cc(OC)c(OC)cc3CCN2C(=O)c2c(F)cccc2F)cc1 (configuration not stated)	?	nt	nt	nt	-22%
CC(=O)Nc1cccc(NC(=O)C(C)N2c3cccc4cccc(c34)S2(=O)=O)c1 (configuration not stated)	-20%	-10%	-12%	2	0%
CCCCC(=O)Nc1nc(-c2ccc(S(=O)(=O)N3CCOCC3)cc2)cs1	18µM*	-25%	?	-6	?
COc1cccc(N2CCN(C(=O)Cn3ncc4c3-c3ccccc3OC4)CC2)c1	23µM*	nt	nt	nt	-24%
CN(C)S(=O)(=O)c1cccc(NC(=O)COC(=O)c2c[nH]c(=O)[nH]c2=O)c1	6%	2%	-1%	-1	3%
O=C(CCc1ccccc1)NC(=S)NCc1ccco1	21µM*	-9%	-6%	1	12%
CC(C)(C)C(=O)C1=C(O)C(=O)N(c2ccccc2)C1c1ccccc1 (configuration not stated)	-11%	-4%	-19%	0	?
COc1cc(OC)c2ccc(=O)oc2c1C(CCN1CCCC1)c1ccc2c(c1)OCO2 (configuration not stated)	18µM*	-7%	-9%	-5	?
CC(=O)N(c1ccccc1C)S(=O)(=O)c1ccc(Cl)cc1	-15%	-23%	-15%	63	?
OC1(c2ccc(F)cc2)CCN(Cc2nnnn2Cc2cccs2)CC1	-10%	0%	-7%	-8	-4%
Cc1occc1C(=O)NCCN1Cc2ccccc2OC(c2ccccc2F)C1 (configuration not stated)	?	nt	nt	nt	2%[9.04 µM]
Cn1cnnc1SCC(=O)N1CCN(C(=O)c2ccco2)CC1	-1%	22%	19%	0	23%
COc1ccc(/C=C2\Oc3cc(OCC(=O)N4CC(O)C[C@H]4C(=O)O)ccc3C2=O)cc1OC (some centres not stated)	1%	-2%	3%	4	-7%
Cc1ccc(C(C)C)c(OCc2ccc(C(=O)N/N=C/c3ccc(O)cc3O)cc2)c1	18µM*	2.9µM*	6.5µM*	51	?
CCc1ccc(NC(=O)CSc2nc(=O)n(Cc3cccnc3)c3c2CCC3)cc1	16µM*	nt	nt	nt	?
Cc1ccc(NC(=S)N(CCN(C)C)C(C)c2ccco2)cc1C (configuration not stated)	?	13%	8%	-19	18µM*
COC(=O)C1(C(=O)OC)C[C@H](c2cccs2)N(Cc2ccccc2OC)[C@@H]1c1ccc(F)cc1	15µM*	-10%	-24%	-6	15µM*
COCc1c(C(=O)NCCOc2ccc(Cl)cc2)oc2ccccc12	23µM*	0%	-6%	3	26µM*
COc1ccc(CC(=O)OCC(=O)Nc2cccc(C(C)=O)c2)cc1OC	0%	-9%	-5%	20	-4%
CC(C)C(=O)NC(=S)N(Cc1ccccc1)Cc1ccccc1	16µM*	-4%	-1%	-17	?
